Measured values taken from PubChem BioAssay AID540299 (ICCB-Longwood Screening Facility, Harvard Medical School, 2011).
“And” between values parts separate entries of the source, which are not always exact repeats. Identical values can stand only once. The whole screen tested about 100,000 compounds, of which about 440 (0.44%) were called active. Rule as the data show it: active = inhibition above about 21% (passing the limit was not always enough); inactive = the rest. The list comes from a sample in which actives are over-represented; it also holds similar structures and randomly drawn compounds. A structure can be active in one record and inactive in another.

Biological target: 1,4-dihydroxy-2-naphthoyl-CoA synthase (Mycobacterium tuberculosis (strain ATCC 25618 / H37Rv)) (UniProt P9WNP5)
Sequence (P9WNP5 whole entry, looked up): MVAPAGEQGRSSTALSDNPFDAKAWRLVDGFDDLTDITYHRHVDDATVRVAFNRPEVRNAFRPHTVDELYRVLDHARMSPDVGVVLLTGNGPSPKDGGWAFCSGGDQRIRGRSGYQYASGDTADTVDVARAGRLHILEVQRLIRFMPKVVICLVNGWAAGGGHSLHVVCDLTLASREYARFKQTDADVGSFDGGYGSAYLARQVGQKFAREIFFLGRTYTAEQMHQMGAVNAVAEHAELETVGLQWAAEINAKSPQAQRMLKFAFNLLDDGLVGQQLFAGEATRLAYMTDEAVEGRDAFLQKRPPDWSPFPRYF
Assay: M. tuberculosis MenB inhibitors, primary screen, biochemical, absorbance (AID 540299)
Conditions: MenB enzyme assay, absorbance read-out; stronger effect = higher value; concentration not given here

SMILES	inhibition
COc1ccc(-c2nn(C)c3ccccc23)cc1	4.51% (inactive)
COc1ccc(-c2noc(N3CCN(c4ccc(OC)cc4)CC3)n2)cc1	1.43% (inactive)
COc1ccc(Cc2nnc3n2N=C(N)CS3)cc1	8.07% (inactive)
COc1cccc2c1C(=O)C1C(O)=C3C(=C(O)C1C2=O)C[C@@](O)(C(=O)CO)C[C@@H]3OC1CC(N)C(O)C(C)O1 (stereo partly specified)	4.12% (inactive)
Fc1ccc(C=Nc2ccc3c(c2)OCO3)cc1	10.6% (inactive)
O=C1C=C/C(=N\OC(=O)c2ccccc2)C2=C1C1C=CC2C1 (stereo unspecified)	-24.3% (inactive)
COc1ccc(C(=O)OCc2ccccn2)cc1	-2.18% (inactive)
O=C(Nc1ccccc1)c1ccco1	-38.1% (inactive)
CC(=O)n1c2ccccc2c2nc(C)sc21	-21.4% (inactive)
CC(C)(C)c1ccc(OCc2nnc(SCC(N)=O)n2-c2ccccc2)cc1	-20.4% (inactive)
C(=C\c1ccccc1)/CNCCCN1CCOCC1	-52.5% (inactive)
COc1ccc2c(CC(=O)OCC(=O)Nc3c(C)n(C)n(-c4ccccc4)c3=O)coc2c1	-0.895% (inactive)
CN1C(=O)C(C)(C)c2cc(S(=O)(=O)NCCc3ccco3)ccc21	-23.9% (inactive)
Cc1cc(C)nc(SCC(=O)N2CCCC2c2cccs2)n1 (stereo unspecified)	-1.45% (inactive)
COc1ccccc1CNCCN1CCOCC1	38.3% (active)
O=C(Nc1ccccc1C(=O)N1CCCC1)Oc1ccccc1	3.13% (inactive)

SMILES	inhibition
CCCCC#Cc1cncc(C(=O)O)c1	-22.8% (inactive)
CC(C)(C)CNC(=S)NN	-27.8% (inactive)
NCCN1C(=O)S/C(=C/c2cccs2)C1=O	-14.2% (inactive)
Cc1ccc(NC(=O)CN2CCc3ccccc32)cc1C	-19.3% (inactive)
O=C(O)c1ccc2[nH]c(=O)c(=O)[nH]c2c1	6.67% (inactive) and 1.98% (inactive)
CC(Sc1nnc(COc2ccccc2)n1-c1ccccc1)C(=O)O (stereo unspecified)	44.3% (active)
O=C(c1ccccc1)N1CCN(c2cccc(Cl)c2)CC1	-21% (inactive)
CCCN(CCC)C(=O)c1cc(-c2ccccc2)n[nH]1	2.47% (inactive)
CN1C(=O)c2cccc(NC(=O)c3ccccc3)c2C1=O	-46.4% (inactive)
CCN(CC)Cc1cc(C(=O)O)co1	31.6% (active)
Cc1ccc(NC(=O)c2nc[nH]c2C(=O)N2CCCCC2)c(C(=O)c2ccccc2)c1	39.3% (active) and -17.8% (inactive)
Cc1cc(C)nc(N2CCCC(C)C2)n1 (stereo unspecified)	-26.5% (inactive)
COc1ccccc1OCC(O)CN1CCOCC1 (stereo unspecified)	34.9% (active)
O=C(On1c(-c2ccccc2)nc2ccccc2c1=O)c1cccc(C(F)(F)F)c1	11.4% (inactive)
COc1cccc(-c2noc(NCCN3CCOCC3)n2)c1	-12.4% (inactive)
